Laboratory results taken from the supplement of paper PMC6555819.

Columns and labels:
Experiment in all cases: PBM binding z-score (relative to random genomic background probes); higher = stronger binding; sequences stand for … in GC…GCGATTGACAGCGTAGAATGAAGG
[1] = test system: RARb homodimer (NR concentration 270 nM)
Method in brief: (§1)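 On custom Agilent 4×180K arrays, double-stranded probes with 34-nt variable regions carried direct-repeat seeds, single-nucleotide variants, half-site ablations or random human genomic background. Ligand-free nuclear receptor dimers were applied for 1 h, and binding was read with antibodies against each partner (one per run). Binding z-scores come from regression-normalized fluorescence, with the random background probes as reference.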

[2] = test system: RARg:RXRa (NR concentration 270 nM, RXRa partner concentration 90 nM)
Method in brief: as §1

[3] = test system: RARg homodimer (NR concentration 270 nM)
Method in brief: as §1

[4] = test system: RXRa DBDmut IVT, anti-RXR (DBD mutation: RXRa K156A/R161A, NR concentration 90 nM)
Method in brief: as §1

[5] = test system: RXRa homodimer (NR concentration 180 nM)
Method in brief: as §1

[6] = test system: THRa:RXRa (NR concentration 90 nM, RXRa partner concentration 90 nM)
Method in brief: as §1

[7] = test system: THRa homodimer (NR concentration 90 nM)
Method in brief: as §1

[8] = test system: VDR:RXRa (NR concentration 270 nM, RXRa partner concentration 90 nM)
Method in brief: as §1

[9] = test system: VDR homodimer (NR concentration 270 nM)
Method in brief: as §1

Sequence | PBM binding z-score [1] | PBM binding z-score [2] | PBM binding z-score [3] | PBM binding z-score [4] | PBM binding z-score [5] | PBM binding z-score [6] | PBM binding z-score [7] | PBM binding z-score [8] | PBM binding z-score [9]
TCTATTAGTTGAAGGCCAACCGACGAGTCCGTTT | 0.914 | 0.229 | 0.415 | 1.59 | 0.648 | 0.129 | 0.372 | 1.02 | 1.35
TCTTGGAGATCAAGCAGGTTAAGAAAGCCTGAGT | 0.0966 | 0.06 | -0.27 | 0.163 | 0.643 | 0.589 | -0.604 | 1.04 | 0.0474
ACTAGCAGGCCAAGGGTCACTTAAGATTAGTCCG | 3.52 | 4.12 | 4.04 | 0.5 | 3.87 | 2.96 | 0.297 | 2.88 | 0.981
TCTGCTAGGTCAACGATGGTAAGCTAATCTGCTA | 2.66 | 3.8 | 4.83 | 0.819 | 2.4 | 2.62 | 0.291 | 1.82 | -0.612
ATCTCTAGGTAACCAAGGTCAGTGAATGCCGAAC | 3.5 | 2.62 | 2.69 | 0.51 | 2.14 | 3.31 | 2.53 | 3.67 | 1.52
ATTTACGGGTCAACGAGGTTATAGCACGCGTATA | 3.79 | 6.1 | 5.62 | 2.5 | 6.99 | 4.19 | 1.43 | 8.05 | 4.5
AGTCAAAGTTCATCTAGCTAACGTAAGATATGCT | 3.76 | 5.27 | 6 | 4.58 | 4.7 | 1.67 | -0.302 | 4.35 | 4.9
TCTATTAGTTGATTAGGGCAACTGAAACAGCGGA | 0.795 | 0.45 | 0.804 | 0.885 | 0.275 | 0.533 | 0.295 | 0.717 | 0.318
TTACCAAGGTGAGCCGAGGTCGTTGATCCAACTC | 1.75 | 1.67 | 1.38 | -0.0655 | 1.77 | 4.53 | 1.49 | 4.51 | 1.98
ATCTCTAGGTAAAAGTTCAGTCAATCCCGAGGAT | 2.54 | 2.1 | 2.2 | 1.12 | 1.7 | 1.53 | 0.584 | 1.45 | 2.36
ATCTCTAGGTAACCAAGTTCAGTCAATGCCGAAC | 2 | 1.22 | 1.21 | 1.27 | 0.744 | 1.86 | 1.06 | 4.36 | 3.43
TGAATGAGGTTATAAGCTCAGGGAACGTTGCAAA | -0.162 | 1.1 | 0.731 | 0.518 | 1.91 | 1.67 | 0.118 | 0.693 | 0.00669
CCTACTGGGCCAAAGGTCATTTATTCCAATGCTC | 4.42 | 5.3 | 4.03 | 1.55 | 6.1 | 3.27 | 0.735 | 4.34 | 3.04
ACTAGCAGGCCAAGTTTGGGTCACTCACACAAAG | 2.45 | 2.62 | 1.68 | 0.307 | 1.08 | 2.56 | 1.24 | 0.806 | 0.348
CCGACTCGGGCAAAGGTTACCATACTCAGTACGA | 2.04 | 3.36 | 1.68 | 0.702 | 3.21 | 1.6 | -0.126 | 1.33 | -0.375
TGAATGAGGTTAAAGAACAGGGAACGTGGCGTCG | 0.64 | 1.86 | 1.5 | 1.33 | 2.68 | 2.03 | 0.34 | 1.12 | 0.66
